# PubChem BioAssay (Tox21)
# “And” between values parts separate entries of the source, which are not always exact repeats. Identical values can stand only once. Records with an inconclusive call do not appear. A call without a number means that no potency is given here. Some structures have more than one record in an assay (separate samples or runs), and their calls can disagree. The source made the active and inactive calls. Calls follow the shape of the dose curve; as a rule, active = well fitted curve in the direction sought with a large enough effect in the repeat runs; inconclusive = weak or mixed curves; inactive = no such curve, though single readings can be large; an effect the other way counts as inactive or inconclusive.
# How the values were obtained:
# [1] = Caspase-3/7 induction in HepG2 cells by small molecules, qHTS cell viability counter screen (AID 1346981); also: nearly all actives have a fitted effect of over 30% in size; also: potency is read from the fitted curve at half-maximal effect
# Procedure, shortened: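 CellTiter-Fluor fluorescence measured viability in the same wells used for Caspase-Glo 3/7. HepG2 (wild type) at 2,000 cells/well were pre-incubated 5 hr, dosed, and given reagent at 16 hr, with 1 hr further at 37C.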
# [2] = biological target: Nuclear receptor subfamily 1 group I member 2 (Homo sapiens) (UniProt O75469); assay: Human pregnane X receptor (PXR) small molecule agonists, qHTS assay (AID 1346982); also: nearly all actives have a fitted effect of over 35% in size; also: potency is read from the fitted curve at half-maximal effect
# Procedure, shortened: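 Agonist mode: luminescence from ONE-Glo after 24 h compound exposure at 37C in HepG2 cells carrying hPXR-responsive CYP3A4 luciferase, plated in charcoal-stripped serum medium 5 h beforehand.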
# [3] = biological target: Cytochrome P450 2D6 (Homo sapiens) (UniProt P10635); assay: Cytochrome P450 Family 2 Subfamily D Member 6 (CYP2D6) small molecule antagonists: luciferase reporter qHTS assay (AID 1671196); also: nearly all actives have a fitted effect of over 50% in size; also: potency is read from the fitted curve at half-maximal effect
# Procedure, shortened: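 CYP2D6 activity was followed as luminescence from its luciferin product after a 1 h NADPH-driven reaction at room temperature. Enzyme-substrate mix and compound were pre-incubated for 10 min, and the signal was read 20 min after adding detection reagent.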
# [4] = biological target: Cytochrome P450 2C19 (Homo sapiens) (UniProt P33261); assay: Cytochrome P450 Family 2 Subfamily C Member 19 (CYP2C19) small molecule antagonists: luciferase reporter qHTS assay (AID 1671197); also: nearly all actives have a fitted effect of over 65% in size; also: potency is read from the fitted curve at half-maximal effect
# Procedure, shortened: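 Inhibition of CYP2C19 was scored from loss of luminescence in a P450-Glo proluciferin substrate assay, NADPH-started and run 1 h at 37C, with ketoconazole as positive control.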
# [5] = biological target: Cytochrome P450 1A2 (Homo sapiens) (UniProt P05177); assay: Cytochrome P450 Family 1 Subfamily A Member 2 (CYP1A2) small molecule antagonists: luciferase reporter qHTS assay (AID 1671199); also: nearly all actives have a fitted effect of over 50% in size; also: potency is read from the fitted curve at half-maximal effect
# Procedure, shortened: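 Luminescence from luciferin formed by CYP1A2 from a proluciferin substrate, read 20 min after detection reagent. Compound was pre-incubated 10 min with enzyme-substrate, and reaction started with NADPH regeneration solution for 1 h at room temperature; furafylline control.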
# [6] = biological target: Voltage-gated inwardly rectifying potassium channel KCNH2 (Homo sapiens) (UniProt Q12809); assay: Human Ether-a-go-go-Related Gene (hERG) channel small molecule antagonists: fluorescence cell-based qHTS assay (AID 1671200);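 also: hERG-expressing U2OS cells given a thallium stimulus after FluxOR II dye loading; series mostly up to about 77 µM; nearly all actives have a fitted effect of over 50% in size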
# Procedure, shortened: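 Thallium served as the potassium surrogate; its influx into dye-loaded U2OS cells carrying the channel was measured by fluorescence over 2 min.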
# [7] = biological target: Cytochrome P450 3A4 (Homo sapiens) (UniProt P08684); assay: Cytochrome P450 Family 3 Subfamily A Member 4 (CYP3A4) small molecule antagonists: luciferase reporter qHTS assay (AID 1671201); also: nearly all actives have a fitted effect of over 50% in size; also: potency is read from the fitted curve at half-maximal effect
# Procedure, shortened: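 Relative luminescence units after 20 min with luciferin detection reagent served as read-out. Beforehand, CYP3A4 turned over a proluciferin substrate for 1 h at room temperature with NADPH regeneration, following 10 min compound preincubation.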
# [8] = biological target: Cytochrome P450 2C9 (Homo sapiens) (UniProt P11712); assay: Cytochrome P450 Family 2 Subfamily C Member 9 (CYP2C9) small molecule antagonists: luciferase reporter qHTS assay (AID 1671198); also: nearly all actives have a fitted effect of over 50% in size; also: potency is read from the fitted curve at half-maximal effect
# Procedure, shortened: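 CYP2C9 activity was measured with a P450-Glo proluciferin substrate. Enzyme–substrate mix was held with compound for 10 min at room temperature, then NADPH regeneration solution was added for 1 h at 37C. Luciferin product was read as luminescence.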
# Cytochrome P450 2C9 (Homo sapiens), sequence (P11712 whole entry, looked up): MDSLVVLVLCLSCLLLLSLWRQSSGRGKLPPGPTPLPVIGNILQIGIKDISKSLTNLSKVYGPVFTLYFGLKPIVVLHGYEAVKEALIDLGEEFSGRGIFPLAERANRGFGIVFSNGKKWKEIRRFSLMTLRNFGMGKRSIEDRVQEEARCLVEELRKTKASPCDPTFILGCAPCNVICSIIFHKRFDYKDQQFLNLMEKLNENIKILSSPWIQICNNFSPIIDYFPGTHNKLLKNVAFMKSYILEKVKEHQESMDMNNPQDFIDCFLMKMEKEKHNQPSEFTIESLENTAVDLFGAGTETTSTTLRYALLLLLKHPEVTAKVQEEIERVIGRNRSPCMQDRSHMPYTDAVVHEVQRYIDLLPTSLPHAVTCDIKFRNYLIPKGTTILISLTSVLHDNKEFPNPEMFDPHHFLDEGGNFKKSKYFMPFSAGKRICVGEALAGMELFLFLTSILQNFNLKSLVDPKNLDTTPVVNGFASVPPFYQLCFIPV
# Cytochrome P450 2C19 (Homo sapiens), sequence (P33261 whole entry, looked up): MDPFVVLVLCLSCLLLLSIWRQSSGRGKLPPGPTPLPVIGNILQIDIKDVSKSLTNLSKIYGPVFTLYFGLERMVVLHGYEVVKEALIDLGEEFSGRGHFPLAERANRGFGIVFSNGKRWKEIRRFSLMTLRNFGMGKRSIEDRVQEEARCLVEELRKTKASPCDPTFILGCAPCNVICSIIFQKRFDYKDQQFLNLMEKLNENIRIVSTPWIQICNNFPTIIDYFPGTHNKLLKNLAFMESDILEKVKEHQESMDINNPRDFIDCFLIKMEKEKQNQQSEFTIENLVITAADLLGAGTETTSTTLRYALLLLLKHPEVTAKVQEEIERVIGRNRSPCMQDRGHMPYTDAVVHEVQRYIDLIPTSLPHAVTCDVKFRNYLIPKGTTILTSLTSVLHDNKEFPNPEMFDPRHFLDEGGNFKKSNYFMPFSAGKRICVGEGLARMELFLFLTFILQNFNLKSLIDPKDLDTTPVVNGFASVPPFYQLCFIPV
# Voltage-gated inwardly rectifying potassium channel KCNH2 (Homo sapiens), sequence (Q12809 whole entry, looked up): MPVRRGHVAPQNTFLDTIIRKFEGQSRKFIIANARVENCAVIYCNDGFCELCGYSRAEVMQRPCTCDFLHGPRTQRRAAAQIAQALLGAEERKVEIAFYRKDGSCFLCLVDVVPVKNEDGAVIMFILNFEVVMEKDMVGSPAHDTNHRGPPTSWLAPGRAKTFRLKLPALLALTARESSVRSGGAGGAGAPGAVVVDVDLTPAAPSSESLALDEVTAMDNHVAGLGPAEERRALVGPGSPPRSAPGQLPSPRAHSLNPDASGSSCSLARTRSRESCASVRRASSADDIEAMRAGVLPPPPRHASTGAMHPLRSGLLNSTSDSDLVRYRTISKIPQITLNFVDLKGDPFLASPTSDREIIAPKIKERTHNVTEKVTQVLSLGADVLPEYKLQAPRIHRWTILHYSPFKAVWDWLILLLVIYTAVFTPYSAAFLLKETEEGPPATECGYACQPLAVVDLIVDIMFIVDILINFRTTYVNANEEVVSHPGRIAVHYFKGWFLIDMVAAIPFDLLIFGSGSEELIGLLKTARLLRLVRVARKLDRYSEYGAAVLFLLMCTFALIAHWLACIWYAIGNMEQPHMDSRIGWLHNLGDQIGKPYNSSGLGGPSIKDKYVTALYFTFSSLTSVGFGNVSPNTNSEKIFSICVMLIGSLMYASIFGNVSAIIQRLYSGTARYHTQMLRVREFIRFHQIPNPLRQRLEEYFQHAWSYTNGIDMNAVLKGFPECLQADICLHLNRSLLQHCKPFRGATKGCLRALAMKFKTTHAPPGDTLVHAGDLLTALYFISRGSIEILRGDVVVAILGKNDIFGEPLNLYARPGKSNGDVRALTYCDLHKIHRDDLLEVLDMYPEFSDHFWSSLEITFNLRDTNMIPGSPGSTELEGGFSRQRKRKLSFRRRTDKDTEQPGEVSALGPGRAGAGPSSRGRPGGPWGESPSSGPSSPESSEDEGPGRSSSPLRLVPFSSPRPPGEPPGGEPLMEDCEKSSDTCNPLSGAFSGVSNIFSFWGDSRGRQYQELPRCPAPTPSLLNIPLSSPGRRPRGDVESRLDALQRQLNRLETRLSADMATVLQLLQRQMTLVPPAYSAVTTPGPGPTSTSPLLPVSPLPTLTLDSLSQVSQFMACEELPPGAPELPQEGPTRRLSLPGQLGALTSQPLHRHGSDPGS
# Cytochrome P450 1A2 (Homo sapiens), sequence (P05177 whole entry, looked up): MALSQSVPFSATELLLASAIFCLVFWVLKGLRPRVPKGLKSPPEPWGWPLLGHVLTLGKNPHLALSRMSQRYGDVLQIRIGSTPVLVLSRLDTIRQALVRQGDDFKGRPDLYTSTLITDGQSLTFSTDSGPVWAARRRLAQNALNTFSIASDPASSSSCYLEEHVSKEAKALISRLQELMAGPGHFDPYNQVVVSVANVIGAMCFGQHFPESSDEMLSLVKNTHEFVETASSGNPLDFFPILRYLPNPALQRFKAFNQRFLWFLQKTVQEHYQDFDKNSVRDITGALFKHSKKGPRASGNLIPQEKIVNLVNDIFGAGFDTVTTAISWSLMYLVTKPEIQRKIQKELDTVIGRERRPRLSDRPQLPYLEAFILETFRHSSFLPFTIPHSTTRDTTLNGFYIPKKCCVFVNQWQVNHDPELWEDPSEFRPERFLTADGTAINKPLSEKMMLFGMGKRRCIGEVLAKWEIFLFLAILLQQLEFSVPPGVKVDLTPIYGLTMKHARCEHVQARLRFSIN
# Cytochrome P450 2D6 (Homo sapiens), sequence (P10635 whole entry, looked up): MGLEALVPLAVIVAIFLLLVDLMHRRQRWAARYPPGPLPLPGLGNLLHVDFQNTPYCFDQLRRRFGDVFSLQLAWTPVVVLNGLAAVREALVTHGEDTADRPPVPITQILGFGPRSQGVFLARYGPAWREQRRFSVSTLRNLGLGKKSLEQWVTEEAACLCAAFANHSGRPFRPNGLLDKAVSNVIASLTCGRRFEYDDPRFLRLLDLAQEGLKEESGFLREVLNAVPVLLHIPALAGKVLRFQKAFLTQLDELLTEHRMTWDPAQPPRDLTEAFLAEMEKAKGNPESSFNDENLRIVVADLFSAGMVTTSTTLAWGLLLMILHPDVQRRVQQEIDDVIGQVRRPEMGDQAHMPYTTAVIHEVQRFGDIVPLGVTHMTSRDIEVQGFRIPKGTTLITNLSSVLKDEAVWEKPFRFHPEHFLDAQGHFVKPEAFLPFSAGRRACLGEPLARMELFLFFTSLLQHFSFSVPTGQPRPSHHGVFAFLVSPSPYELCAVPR
# Cytochrome P450 3A4 (Homo sapiens), sequence (P08684 whole entry, looked up): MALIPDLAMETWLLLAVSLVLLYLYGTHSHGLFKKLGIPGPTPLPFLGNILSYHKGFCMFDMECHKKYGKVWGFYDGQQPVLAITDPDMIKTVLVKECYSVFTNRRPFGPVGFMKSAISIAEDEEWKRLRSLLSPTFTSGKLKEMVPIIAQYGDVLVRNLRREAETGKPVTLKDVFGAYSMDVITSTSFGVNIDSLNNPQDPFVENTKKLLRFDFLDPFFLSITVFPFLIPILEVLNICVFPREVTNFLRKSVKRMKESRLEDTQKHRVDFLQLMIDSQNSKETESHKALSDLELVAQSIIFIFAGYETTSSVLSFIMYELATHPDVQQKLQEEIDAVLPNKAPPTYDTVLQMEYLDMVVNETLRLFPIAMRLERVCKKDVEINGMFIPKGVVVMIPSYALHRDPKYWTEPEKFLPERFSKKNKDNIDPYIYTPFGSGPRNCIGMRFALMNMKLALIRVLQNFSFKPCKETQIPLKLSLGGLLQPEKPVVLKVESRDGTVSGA
# Nuclear receptor subfamily 1 group I member 2 (Homo sapiens), sequence (O75469 whole entry, looked up): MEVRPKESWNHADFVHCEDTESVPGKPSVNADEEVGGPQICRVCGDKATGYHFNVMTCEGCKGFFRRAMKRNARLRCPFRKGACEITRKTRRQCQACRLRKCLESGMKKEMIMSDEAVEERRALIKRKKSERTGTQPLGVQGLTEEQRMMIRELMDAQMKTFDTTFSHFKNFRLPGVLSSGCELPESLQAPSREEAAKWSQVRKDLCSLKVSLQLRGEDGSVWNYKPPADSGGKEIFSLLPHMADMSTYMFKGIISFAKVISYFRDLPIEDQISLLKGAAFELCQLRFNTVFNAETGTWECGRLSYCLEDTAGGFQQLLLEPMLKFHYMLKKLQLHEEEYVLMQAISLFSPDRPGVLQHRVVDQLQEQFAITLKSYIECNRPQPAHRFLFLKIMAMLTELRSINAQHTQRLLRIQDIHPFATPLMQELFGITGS
Compound,Potency [1],Potency [2],Potency [3],Potency [4],Potency [5],outcome [6],Potency [7],Potency [8]
O=C(O)c1ccc2c(c1)C(=O)OC2=O,inactive,inactive,inactive,inactive,inactive,inactive,inactive,
O=P(OC(CCl)CCl)(OC(CCl)CCl)OC(CCl)CCl,30.5 µM (active),34.2 µM (active) and 6.11 µM (active),39.7 µM (active) and 35.6 µM (active),7.06 µM (active) and 35.6 µM (active),35.4 µM (active) and 31.7 µM (active),inactive,706 nM (active) and 2.83 µM (active),
CCCCCC/C(C=O)=C\c1ccccc1,inactive,inactive,inactive,40.4 µM (active) and 20 µM (active),22.7 µM (active) and 8.94 µM (active),inactive,inactive,
CCCCC(CC)CO (centres undefined),inactive,inactive,inactive,inactive,inactive,inactive,inactive,inactive
FC(F)(F)c1ccc(Cl)c(Cl)c1,inactive,inactive,inactive,inactive,,inactive,inactive,inactive
C/C=C1/CC2C=CC1C2 (centres undefined),inactive,inactive and 54.5 µM (active),inactive,inactive,inactive,inactive,inactive and 31.7 µM (active),
Cc1ccc(N(C)C)cc1,inactive,inactive,inactive and 35.6 µM (active),inactive and 50.2 µM (active),inactive,inactive,inactive,
CC(C)(C)[C@@H](O)[C@@H](Cc1ccc(Cl)cc1)n1cncn1,inactive,34.1 µM (active),71 µM (active),250 nM (active) and 159 nM (active),inactive,inactive,112 nM (active) and 200 nM (active),11.2 µM (active) and 22.4 µM (active)
CCN(CC)c1ccc(C(=O)c2ccccc2C(=O)O)c(O)c1,inactive,27.4 µM (active) and 19.3 µM (active),inactive,71.3 µM (active) and inactive,inactive,inactive,inactive,
CCCC(C)=O,inactive,inactive,inactive,inactive,inactive,inactive,inactive,
COS(C)(=O)=O,inactive,inactive,inactive,inactive,inactive,inactive,inactive,
CCC(O)OC(O)CC (centres undefined),inactive,inactive,36 µM (active) and inactive,inactive,inactive,inactive,inactive,inactive
c1ccc2c(c1)ccc1ccccc12,inactive,inactive,inactive,77.5 µM (active) and 39.9 µM (active),6.16 µM (active) and 3.99 µM (active),inactive,inactive,
C=CCOC(=O)c1ccccc1C(=O)OCC=C,inactive,inactive,inactive,1.56 µM (active) and 1.26 µM (active),2.48 µM (active) and 3.56 µM (active),inactive,3.12 µM (active) and 6.33 µM (active),
OCC(CO)(CBr)CBr,inactive,inactive,inactive,inactive,40.4 µM (active) and inactive,inactive,inactive,
CCCCCCCCCC,inactive,inactive,inactive,inactive and 71 µM (active),inactive,inactive,inactive,inactive and 79.6 µM (active)
C=C(C)C(=O)O[C@H]1C[C@@H]2CC[C@@]1(C)C2(C)C,inactive,inactive,inactive,17.7 µM (active) and inactive,inactive,inactive,inactive,inactive
CCCCC(CC)COC(=O)CS (centres undefined),inactive,inactive,28.6 µM (active),25.5 µM (active) and inactive,64.1 µM (active) and inactive,inactive,40.4 µM (active),64.1 µM (active) and 71 µM (active)
CC(C)CC(=O)CC(C)C,inactive,inactive,inactive,inactive,inactive,inactive,22.7 µM (active) and inactive,
CCCCCCCCCCCCc1ccccc1,inactive,inactive,inactive,inactive,inactive,,inactive,inactive
C[Si](O[Si](C)(C)C)O[Si](C)(C)C,inactive,inactive,inactive,inactive,inactive,inactive,inactive,
CCCCOC(=O)COc1ccc(Cl)cc1Cl,inactive,inactive,inactive,36 µM (active) and 39.9 µM (active),40.4 µM (active) and 39.9 µM (active),,inactive,36 µM (active) and 35.6 µM (active)
CCCCCOC(C)=O,inactive,inactive,inactive,32.1 µM (active) and inactive,inactive,inactive,inactive,
CC1CCC(C(C)C)C(O)C1 (centres undefined),inactive,inactive,inactive,70.3 µM (active) and inactive,,inactive,inactive,inactive

Compound,Potency [1],Potency [2],Potency [3],Potency [4],Potency [5],outcome [6],Potency [7],Potency [8]
O=S(=O)(O)c1ccc2ccccc2c1,inactive,inactive,inactive,inactive,inactive,inactive,inactive,
CCC(O)OCCCOC (centres undefined),inactive,11.1 µM (active) and inactive,inactive,41 µM (active) and inactive,inactive,inactive,inactive,
CSCCC=O,inactive,inactive,inactive,75.8 µM (active) and 7.1 µM (active),19 µM (active) and 4.48 µM (active),inactive,inactive,
O=C(O)c1ccccc1C(c1ccc(O)cc1)c1ccc(O)cc1,inactive,2.44 µM (active) and inactive,inactive,inactive,inactive,inactive,inactive,
ON=C1CCCCC1,inactive,inactive,inactive,32 µM (active) and inactive,32 µM (active) and inactive,inactive,inactive,inactive
O=C(O)c1cc(C(=O)O)cc(S(=O)(=O)O)c1,inactive,inactive,36 µM (active),inactive,inactive and 39.9 µM (active),inactive,inactive,
Cc1cccc(O)c1,inactive,inactive,inactive,inactive,,inactive,inactive,inactive
Nc1cc([N+](=O)[O-])ccc1O,48.6 µM (active) and 68.2 µM (active),inactive,inactive,39.9 µM (active) and inactive,39.9 µM (active),inactive,inactive,
CN(C)CCC(c1ccccc1)c1ccccn1 (centres undefined),inactive,,35.7 µM (active),inactive,40 µM (active) and inactive,inactive,inactive,inactive
CC(C)c1ccc(S(=O)(=O)O)cc1,inactive,inactive,inactive,inactive,inactive,inactive,inactive,
CC(C)(N)CO,inactive,60.9 µM (active) and inactive,inactive,,inactive,inactive,inactive,
O=C(O)CCCCCCCCCCC(=O)O,inactive,inactive,35.9 µM (active) and 39.9 µM (active),32 µM (active) and 31.7 µM (active),inactive,inactive,inactive,
O=C(CC(C(=O)OC1CCCCC1)S(=O)(=O)O)OC1CCCCC1 (centres undefined),inactive,26.9 µM (active),inactive,inactive,inactive,inactive,inactive,
O=C=NCCCCCCN=C=O,inactive,47.5 µM (active) and inactive,inactive,69.4 µM (active) and inactive,inactive,inactive,inactive,
O=C(O)CC(C(=O)O)C(CC(=O)O)C(=O)O (centres undefined),inactive,inactive,inactive,,,inactive,inactive,inactive
Oc1cccc2ccccc12,inactive,,,23 µM (active) and 39.9 µM (active),,inactive,,36.5 µM (active) and 35.6 µM (active)
CCCCCCCCCCCCCCO,inactive,inactive,inactive,inactive,22.4 µM (active),inactive,inactive,
C[C@H]1C[C@H]2[C@@H]3CCC4=CC(=O)C=C[C@]4(C)[C@@]3(F)[C@@H](O)C[C@]2(C)[C@@]1(O)C(=O)CO,inactive,,,,22.4 µM (active) and inactive,inactive,,
CCOC(=O)NNc1nncc2ccccc12,inactive,inactive,35.6 µM (active),inactive,20 µM (active),inactive,inactive,
COc1ccc(NC(C)=O)cc1N,inactive,,inactive,39.8 µM (active) and 39.9 µM (active),17.8 µM (active) and 25.2 µM (active),inactive,inactive,
COc1ccc(Cl)cc1C(=O)NCCc1ccc(S(=O)(=O)NC(=O)NC2CCCCC2)cc1,inactive,,inactive,inactive,inactive,,,
O=C(O)c1ccc(C(=O)O)cc1,inactive,inactive,inactive,inactive,,inactive,inactive,
CCCCN(CCCC)CCCC,inactive,inactive,inactive,,35.5 µM (active) and inactive,inactive,inactive,89.4 µM (active)
CC(=O)c1ccccc1,inactive,inactive,inactive,41.4 µM (active) and inactive,32.9 µM (active),inactive,inactive,
